For one test, the target named is STX17. The experiment in a line: pooled miR-30 sensor sort-seq; sequence = guide strand. Particulars: shRNA.
Consider TTCTGCAGCATTTTGATCTTGA, for which the sensor-assay potency score (higher = more potent) came out at 0.632.

Sequence TTCATCATTAAATTGCTTCTTA returned a sensor-assay potency score (higher = more potent) of 0.611.

Sequence TCAAACTCTGAGAACTAGCTTC yielded a sensor-assay potency score (higher = more potent) of 0.0575.

As for TTCTTCATCATTAAATTGCTTC, the sensor-assay potency score (higher = more potent) stood at 0.0874.

Consider TAGTATGAAATGCTCCACCAAC, for which the sensor-assay potency score (higher = more potent) was -1.07.

With TACTTCTCAATATTTATCTGGT, the sensor-assay potency score (higher = more potent) is 0.329.

As to TTGACATGGTCTGCAATGCTGT, the sensor-assay potency score (higher = more potent) was -0.961.

For TATATCTGAGTCAAACTCTGAG, the sensor-assay potency score (higher = more potent) was determined as 0.23.

The sequence TTCTTTAACAGGATCTATCATT displayed a sensor-assay potency score (higher = more potent) of -0.828.

With AATGCTGTCAATCTTCTCCTGC, the sensor-assay potency score (higher = more potent) was determined as 0.00387.

In the case of TTCTACACATCTCAAGTCCTTA, the sensor-assay potency score (higher = more potent) stood at 0.0253.

TTTGTATCAATTTTCCACCTGT came in with a sensor-assay potency score (higher = more potent) of 0.455.

The next test has as its target STYK1. Described as above. To be noted: shRNA.
In the case of TAGAAGAGGCTCTCCACTCTGA, the sensor-assay potency score (higher = more potent) was 0.202.

As for TTGAGGTCCAGAACGCTGCTGT, the sensor-assay potency score (higher = more potent) came to 0.125.

Sequence TATTCCTTCATTTCATTCCAAA returned a sensor-assay potency score (higher = more potent) of -1.26.

Turning to ATCCATAGTCATCACATCCCGC, the sensor-assay potency score (higher = more potent) is -0.719.

TTTAATGGCAGCTTCTAGGCGC had a sensor-assay potency score (higher = more potent) of 0.0946.

For TTCATGATACTGTACATGGTAT, the sensor-assay potency score (higher = more potent) is -0.548.

ATAGTCATCACATCCCGCCGAC showed a sensor-assay potency score (higher = more potent) of -0.512.

Take TATGTCTTAGCTCAGGATGTGT: the sensor-assay potency score (higher = more potent) was -0.84.

TTGTTCTCTGATAAAAAGCCAC returned a sensor-assay potency score (higher = more potent) of -1.1.

The sequence TTGAGAATAACACTCTTGGGCT registered a sensor-assay potency score (higher = more potent) of -0.459.

The sequence TTGAGTTCTTTGTTCTCTGATA returned a sensor-assay potency score (higher = more potent) of -1.2.

Take ATAGTAACCAACAAAGTTGGGA: the sensor-assay potency score (higher = more potent) is 0.0523.

Another test deals with STYX. Described as above. Particulars: shRNA.
The sequence TAAAATTTCCTGCATCTCTCGT showed a sensor-assay potency score (higher = more potent) of -0.395.

As to TAGGGTAGGTCCACTCCTCGGC, the sensor-assay potency score (higher = more potent) is 0.0939.

Sequence TAGAAATTCACACTCTATGATG yielded a sensor-assay potency score (higher = more potent) of -0.976.

TGTAGTACAGGTAGCTTGCTTT displayed a sensor-assay potency score (higher = more potent) of -0.453.

Sequence TTCTTTCTTGAACATAAGCAAA gave a sensor-assay potency score (higher = more potent) of -1.59.

TTGCTTTTCATAGCAGATGAAT registered a sensor-assay potency score (higher = more potent) of -1.47.

The sequence TTGCTTCAATATTTTGTCGTAT had a sensor-assay potency score (higher = more potent) of -0.787.

For TTCTGTAGTACAGGTAGCTTGC, the sensor-assay potency score (higher = more potent) is -0.197.

Turning to TAAATATCTAAATAACTGCTGA, the sensor-assay potency score (higher = more potent) is -0.29.

TAATACAAAATCTTCTTTCTTG: the sensor-assay potency score (higher = more potent) worked out at 0.259.

Take TTTCTGTAGTACAGGTAGCTTG: the sensor-assay potency score (higher = more potent) is -1.

With TAGCAGATGAATATGGGCCTAA, the sensor-assay potency score (higher = more potent) was -0.352.
Further: reference of the scale not given here.
